Screening results deposited in PubChem BioAssay by National Center for Advancing Translational Sciences (NCATS).
BAZ2B block – blocks human BAZ2B | AlphaScreen BAZ2B-H3K14Ac peptide displacement | Potency, µM (series often up to 114 µM), inactives show at the highest dose activity change, negative = inhibition, usual class: inhibitors | 4.4% of 360,000 active | AID 504333; further: on the % scale 0 is the no-effect control and ±100 the full control effect; nearly all actives have a fitted effect of over 60% in size
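AlphaScreen displacement: compounds (up to 110uM) incubated 30 min at room temperature with a preformed 50 nM BAZ2B/50 nM biotinylated H3K14Ac peptide complex in PBS pH 7.4 with Tween-20. Donor and acceptor beads at 10 ug/mL final added, 20 min light-protected before reading.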
G9a block – inhibitors of human histone lysine methyltransferase G9a. G9a H3K9 monomethylation, AlphaScreen, 2 h. Potency, µM (highest dose often 102 µM), without a hit: at the top dose activity, negative = inhibition, most hits filed as inhibitors. Q96KQ7. 8.8% of 350,000 active; further: on the % scale 0 is the no-effect control and ±100 the full control effect; nearly all actives have a fitted effect of over 75% in size
Target sequence (Q96KQ7 913-1193 limits assumed): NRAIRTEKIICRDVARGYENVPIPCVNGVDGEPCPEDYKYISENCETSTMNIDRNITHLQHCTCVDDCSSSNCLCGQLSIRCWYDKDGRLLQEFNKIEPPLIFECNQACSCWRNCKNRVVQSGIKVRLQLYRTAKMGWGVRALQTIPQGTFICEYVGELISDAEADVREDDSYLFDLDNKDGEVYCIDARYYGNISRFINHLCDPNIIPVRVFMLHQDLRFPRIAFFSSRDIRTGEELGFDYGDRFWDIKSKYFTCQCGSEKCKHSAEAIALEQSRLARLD
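Quantitative HTS format: methyltransferase activity on a biotin-tagged H3K9 peptide is measured by AlphaScreen, using a rabbit anti-monomethyl-H3K9 antibody with streptavidin donor and anti-IgG acceptor beads. Final levels are 20 nM enzyme, 500 nM peptide, 20 uM SAM; 2 h RT.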
HP1b chromo inh – HP1-beta chromodomain-methylated histone interaction inhibition. P83916. Potency, µM (doses to about 114 µM), without a hit: at the highest dose activity change, negative = inhibition, actives largely listed as inhibitors. 0.56% of 390,000 active. AlphaScreen HP1-beta / biotin-H3K9me3 peptide binding; further: nearly all actives have a fitted effect of over 70% in size
Target sequence (P83916 whole entry, looked up): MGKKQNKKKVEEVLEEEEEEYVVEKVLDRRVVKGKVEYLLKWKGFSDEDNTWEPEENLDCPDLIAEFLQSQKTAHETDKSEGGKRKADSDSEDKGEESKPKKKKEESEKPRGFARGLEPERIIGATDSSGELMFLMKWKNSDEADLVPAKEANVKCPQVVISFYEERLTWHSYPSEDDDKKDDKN
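HP1-beta protein (50 nM final) preincubated 30 min at room temperature with biotinylated H3(1-18)K9me3 peptide (50 nM) in PBS pH 7.4, 0.01% Tween-20, then compound added for 30 min. AlphaScreen streptavidin donor/nickel chelate acceptor beads (10 ug/mL final), 30 min dark, luminescence read.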
L3MBTL1 inh – inhibitors of human L3MBTL1 | Q9Y468 | AlphaScreen L3MBTL1–H3K9me1 peptide binding | Potency, µM (series often up to 57.1 µM), for the others: at the highest dose activity, negative = inhibition, hits mostly inhibitors | 0.66% of 230,000 active | AID 485360; further: on the % scale 0 is the no-effect control and ±100 the full control effect; nearly all actives have a fitted effect of over 60% in size
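Read-out is AlphaScreen signal from streptavidin donor and nickel chelate acceptor beads (10 ug/mL final each) bridging L3MBTL1 (50 nM) and biotinylated K9-monomethylated H3(1-15) peptide (75 nM), after 30 min compound exposure at room temperature.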
JMJD2A Tudor – JMJD2A Tudor domain (human) inhibition; 4.4% of 390,000 active; Potency, µM (titrated, usually from 114 µM), inactives show at the highest dose activity change, negative = inhibition, actives largely listed as inhibitors; AID 504339; AlphaScreen JMJD2A-Tudor / H3K4me3 peptide binding; O75164; further: on the % scale 0 is the no-effect control and ±100 the full control effect; nearly all actives have a fitted effect of over 50% in size
Sfp PPTase inh – inhibitors of Bacillus subtilis Sfp phosphopantetheinyl transferase; AID 1490; Potency, µM, for the others: largest response in the series, negative = inhibition, usual class: inhibitors; Q9F4F7; 3.5% of 310,000 active; Biochemical Sfp PPTase activity, qHTS;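 further: the enzyme is Sfp with the accession as filed and its product quenches rhodamine fluorescence; 0% = enzyme reaction without inhibitor and -100% = no enzyme wells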
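After 15 min at room temperature with compound, 15 nM Sfp received 5 uM rhodamine-CoA plus 12.5 uM BHQ-2-ybbR (50 mM Hepes pH 7.6, 10 mM MgCl2). Rate came from the fluorescence difference over 30 min, ex 525/em 598 nm.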
Starred values were filed as active, the others as inactive; ? = inconclusive; · = not tested or not shown; ! = not confirmed by another sample; [ ] = remark or other dose. Rows were chosen to be rich in hits. Some 12% of all compounds tested hit in one or more screens of this group. The call rests on the fitted dose curve; in most records, active means well fitted curve in the direction sought with a large enough effect; inconclusive means small, poorly fitted or top-dose-only effect, or another doubt; inactive means no such curve, though single readings can be large; an effect the other way counts as inactive or inconclusive. Potency means the concentration at half of the fitted maximal effect.

SMILES	BAZ2B block	G9a block	HP1b chromo inh	L3MBTL1 inh	JMJD2A Tudor	Sfp PPTase inh
CCOc1cc(N2CCOCC2)c(OCC)cc1NC(=O)c1oc2ccccc2c1C	·	-7%	-2%	-3%	-20%	4%
O=C(COC(=O)c1cnccn1)N=c1sccn1Cc1ccccc1Cl	0%	56µM*	14%	-8%	-18%	·
COc1ccc(N(CC(=O)NCc2ccccc2Cl)S(=O)(=O)c2c(C)nn(C)c2C)cc1	·	6%[59 µM]	19%	·	-16%	·
Cc1ccsc1C1CC(=O)Nc2ccccc2S1 (centres undefined)	-24%	-5%	31%	·	-15%	6%
Cn1cnnc1SCC(=O)N1N=C2/C(=C/c3ccco3)CCCC2C1c1ccco1 (centres undefined)	56µM*	·	8%	-18%	-24%	11%
Cc1cccc(C(=O)Nc2onc(C)c2C#N)c1	?	·	0%	10%	89µM*	9%
CC(C)CNC(=O)C1Nc2ccc(C(F)(F)F)cc2C2C=CCC12 (centres undefined)	·	·	14%	·	-22%	·
CCCCOc1ccc(NC(=O)Cn2nnnc2-c2ccccc2F)cc1	0%	?	35%	·	-3%	·
Cc1ccc(C2(O)CN(c3ccccc3)C3=[N+]2CCS3)cc1 (centres undefined)	?	6%	36%	-2%	-28%	5%
COc1cc2c(cc1OC)-c1cc(=Nc3c(C)cc(C)cc3C)n(C)c(=O)n1CC2	·	21µM*	-25%[57 µM]	·	?	71µM*!
Oc1ccc2ccccc2c1CN1CCN(C/C=C/c2ccccc2)CC1	?	10µM*	10%	-15%	?	0%
Cn1ncc2c(N3CCN(c4ccccc4Cl)CC3)ncnc21	-9%	-1%[59 µM]	19%	·	-13%	·
COc1cccc(Cn2c(=O)cc(C)c3c(C)nn(-c4ccc(C)cc4)c32)c1	41%	47%[59 µM]	110%	·	50%	·
COc1cccc(C2/C(=C(/O)c3ccccc3)C(=O)C(=O)N2CCCC(=O)O)c1 (centres undefined)	?	?	5%	1%	50µM*	5%
CCOC(=O)C1CCCCN1Cc1ccc(-c2ccccc2)cc1 (centres undefined)	9%	?	-9%	7%	20µM*	-23%
COc1ccc(N2CCN(C(=O)CCC(=O)NNc3nc4ccccc4c4nc(C)nn34)CC2)cc1	-1%	22µM*	29%	·	-12%	16%
Cn1c2cc(CO)sc2c2cnn(Cc3ccccc3F)c(=O)c21	·	·	·	·	-2%	·
C#C[C@]1(O)CC[C@H]2[C@@H]3CCC4=CC(=O)CC[C@@H]4[C@H]3CC[C@@]21C	·	·	9%	·	-12%	·
Cc1ccccc1C(=O)Nc1ccccc1OCc1cc(=O)n2ccccc2n1	9%	1%[59 µM]	13%[57 µM]	·	-19%	·
CCc1nccn1S(=O)(=O)c1ccc(C)c(C)c1	8%	45µM*	28%	3%	-14%	13%
CCOC(=O)CN1C(=O)N[C@@H](c2ccccc2)[C@H](C(=O)OC)[C@H]1C	·	·	·	·	·	-1%
COc1ccccc1NC(=O)c1cc(C(=O)Nc2ccccc2OC)cc([N+](=O)[O-])c1	-2%	17%	26%	·	1%	9%
Cc1oc(-c2cccs2)nc1CS(=O)CC(=O)NCCc1ccccc1 (centres undefined)	-25%	50µM*	21%	·	-26%	-9%
Cc1ccc(CC(=O)Nc2ccc3c(c2)N(C)C(=O)c2ccccc2S3)cc1	?	4µM*	?	·	?	·
CCOc1ccc(C2NCCc3cc(OC)c(OC)cc32)cc1OC (centres undefined)	3%	-14%	44%	·	-10%	15%
SMILES	BAZ2B block	G9a block	HP1b chromo inh	L3MBTL1 inh	JMJD2A Tudor	Sfp PPTase inh
Cc1ccc2[nH]c(=O)c(CN(Cc3ccccc3)Cc3nnnn3Cc3ccco3)cc2c1	·	·	8%[57 µM]	·	-12%[57.1 µM]	·
COc1ccc(OCc2n(CC(=O)OC3CC(C)CCC3C(C)C)c3ccccc3[n+]2C)cc1 (centres undefined)	-26%	?	42%	·	?	35µM*
CC(C)COc1ccc(C(=O)N(Cc2ccc(N(C)C)cc2)Cc2ccco2)cc1	13µM*	16µM*	-15%	·	14µM*	·
Cc1cccc(NC(=O)CSc2ncc(-c3ccc(Br)cc3)[nH]2)c1	2%	2%[59 µM]	33%	·	-10%	·
CC1Cc2cc(S(=O)(=O)CCC(=O)Nc3ccc(OC(F)(F)F)cc3)ccc2N1C(=O)C1CC1 (centres undefined)	-11%	7%[59 µM]	27%	·	0%	·
C/C(=N\NC(=O)C(C)Oc1ccc([N+](=O)[O-])cc1)c1ccccn1 (centres undefined)	25µM*	-3%[59 µM]	33%	-2%	56µM*	19%
COc1ccc(NC(=O)CC2C(=O)N(c3ccccc3)C(=O)N2CCc2sccc2C)cc1 (centres undefined)	-11%	2%[59 µM]	45%	·	-12%	·
Cc1cc[n+](CC(=O)c2ccc(NC(=O)c3ccccc3)cc2)c2ccccc12	?	40µM*	13%	-6%	?	-6%
CCc1ccc(CNC(=O)CSc2cc(=O)n(C)c3ccc(Cl)cc23)cc1	-13%	3%[59 µM]	-3%	·	-12%	·
CCOc1ccccc1C(=O)Nc1ccccc1C(N)=O	13%	-31%[12.7 µM]	18%	·	-12%	-1%
COc1cccc(CN2CCC(C(=O)N3CCN(Cc4ccc5c(c4)OCO5)CC3)CC2)c1	-10%	42%	?	·	0.89µM*	12%
Cc1ccc(-c2cc(C(=O)Oc3ccc(C#N)cc3)no2)cc1	-18%	-2%[59 µM]	35%	·	-8%	·
O=C(O)[C@@H]1[C@@H]2C[C@H]3c4[nH]c5ccccc5c4CCN3C[C@@H]2CC[C@@H]1O	·	-1%[5.15 µM]	·	·	·	-24%
CCOC(=O)C1CCN(Cc2cccc(OCc3ccccc3)c2)CC1	-12%	?	?	-1%	8.9µM*	-13%
O=C(NNC(=S)Nc1ccccc1)c1ccc2ncccc2c1	10%	28µM*	10%	13%	-21%	-11%
CCOC(=O)CCCCC(=O)c1[nH]c(=O)[nH]c1C[n+]1ccc(C)cc1	?	45µM*	23%	·	-15%	10%
CCC(=O)Oc1c(Sc2ccc(C)cc2)c(C)nn1-c1ccccc1	10%	10µM*	49%	·	-13%	·
O=C(OCC(=O)N1N=C(c2ccc(Cl)cc2)CC1c1ccco1)c1ccccc1O (centres undefined)	-2%	18µM*	56%	·	-20%	?
C=CCOc1ccc(/C=C2\SC(=S)N(NS(=O)(=O)c3ccc(C)cc3)C2=O)cc1	40µM*	15%[2.33 µM]	?	·	50µM*	-3%
O=C(NC1CCCC1)c1ccc2c(=O)n(Cc3ccccc3)c(SCc3ccccc3F)nc2c1	2%	8%[59 µM]	11%[57 µM]	·	-12%	·
